{"source": "PubChem BioAssay"}
{"assay": "probe aShh binding to arrayed compounds – biochemical, biotinylated probe, 635/667 nm fluorescence, primary screen (AID 1114);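 note: probe is biotin-labelled aShh protein from a stem cell growth factor screen; measures binding of labelled protein to compounds printed on the slide; score merges feature fluorescence at 667 nm with signal-to-noise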", "details": "small-molecule microarray, higher = more signal"}
{"smiles": "CC[C@H]1C2=C3C(CC[C@H]4C(OC)OC[C@](C)([C@@H]34)N(C(=O)OC(C)(C)C)C2)C(CO)C1CO", "note": "(some centres undefined)", "composite z-score": -0.349}
{"smiles": "CC(C)(C)OC(=O)CC[C@@]1(C(=O)NCc2ccccc2)N=C(c2ccc(OCCCO)cc2)O[C@@H]1c1ccccc1", "composite z-score": 0.14}
{"smiles": "CC(C)[Si](OCC[C@H]1O[C@]2(C(=O)N(Cc3ccccc3)c3ccccc32)[C@@H](C)[C@@H]1[Si](C)(C)O)(C(C)C)C(C)C", "composite z-score": 0.0204}
{"smiles": "C[C@H]1COC(=O)[C@H](Cc2ccccc2)NC(=O)[C@@H](C)COC(=O)[C@H](Cc2ccccc2)NC1=O", "composite z-score": 0.0711}
{"smiles": "COc1ccc([Si](C)(C)[C@H]2[C@H](CC(=O)N3Cc4ccccc4C[C@H]3CO)O[C@@]3(C(=O)N(Cc4cccc(N5CCOC5=O)c4)c4ccccc43)[C@@H]2C)cc1", "composite z-score": -0.17}
{"smiles": "CO[C@H]1COC(=O)[C@@H](OCc2ccccc2)C=C[C@H](C)[C@@H](OC)COC(=O)[C@H](OCc2ccccc2)C=C[C@@H]1C", "composite z-score": -0.138}
{"smiles": "C=C(COC)C(=O)CC[C@H](OC(=O)c1ccccc1-c1ccccc1C(=O)O)c1cccc(OCCO)c1", "composite z-score": -0.17}
{"smiles": "Cc1ccc(S[C@]2(C(=O)O)CC(=O)N(Cc3ccccc3)[C@@H]2c2ccc(CO)cc2)cc1", "composite z-score": 0.046}
{"smiles": "O=C(O)[C@@H]1Cc2c([nH]c3ccccc23)[C@@H](c2ccccc2)N1", "composite z-score": -0.124}
